LGR2 antag = inhibitors of bursicon-induced Drosophila LGR2 receptor cAMP signaling; HEK293 LGR2, CRE-luciferase, bursicon-stimulated, 4 h; inhibition, % at 9.99 µM; 0.35% of 380,000 active;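 active = drop in luminescence signal, shown as inhibition above about 50% in the replicate tests, limit read from the data, passing the limit was not always enough; inconclusive = probably only some replicates passing the limit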;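 note: agonist challenge used bursicon conditioned medium at about half maximal strength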
LMP1 NFkB inh = reduces LMP1-driven NF-kappaB luciferase signal. LMP1-induced NF-kappaB luciferase reporter cells, luminescence. inhibition, % at 12.5 µM. 0.69% of 350,000 active; in the data active = inhibition above about 41%; inconclusive = no clear call, values can overlap the other calls;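 note: 0% = neutral control wells and 100% = reference inhibitor control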
TWEAK Fn14 block = TWEAK-Fn14 signaling inhibition; 2% of 360,000 active; inhibition, % at 10 µM; AID 1159606; TWEAK-stimulated Fn14 reporter cells, luciferase luminescence, 8 h; in the data active = inhibition above about 50%
TROY signal inh = inhibitors of TROY-dependent NF-kB signaling | Q293 LMP1-TROYcd NF-kB luciferase reporter, 4 h | inhibition, % at 10 µM | 0.98% of 360,000 active | AID 1347056;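 active = compounds whose plate-normalised and pattern-corrected inhibition of the luciferase reporter signal at the single screening dose is 50% or more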
EWS-Fli block = blocks EWS/Fli oncoprotein-driven transcription | A673 NR0B1-luciferase reporter, viability-normalised | inhibition, % at 12.6 µM | 0.67% of 350,000 active;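 active = mean inhibition of at least 50% after viability correction, with every replicate also passing that limit; inconclusive = mean reaches 50% but only one of two replicates passes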;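 note: firefly luciferase signal divided by Alamar Blue viability fluorescence both relative to DMSO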
Numbers without * were called inactive; ? = inconclusive; . = not tested or not shown. This is a sample that favours compounds with a hit; in the whole collection about 2.6% have one here.

SMILES | LGR2 antag | LMP1 NFkB inh | TWEAK Fn14 block | TROY signal inh | EWS-Fli block
OC(CCCN1CCCCC1)(c1ccccc1)c1ccccc1 | -9 | 89* | 4 | 9 | 4
Cc1ccccc1-c1ccc2c(c1)O[C@H](CN(C)CC1CC1)[C@H](C)CN([C@@H](C)CO)S2(=O)=O | 1 | . | . | . | 1
COc1ccc(S(=O)(=O)N(C)C[C@H]2Oc3ccc(NC(=O)CCCN(C)C)cc3C(=O)N([C@H](C)CO)C[C@H]2C)cc1 | -24 | . | . | . | 0
CCOc1ccc(OCC(=O)Nc2cccc(S(=O)(=O)NC3=NCCC3)c2)cc1 | 18 | 1 | -11 | -20 | -7
CCC(CC)c1nnc(NC(=O)c2cccc(S(=O)(=O)N3CCc4ccccc43)c2)s1 | 3 | -7 | 41 | 39 | 3
O=C(O)c1cnc(-c2ccccc2)nc1Sc1ccc(Cl)cc1Cl | . | 1 | -17 | 61* | .
Cc1cccc(C)c1N1CCN(C(c2cc3ccccc3o2)c2nnnn2C(C)(C)C)CC1 (stereo not drawn) | . | . | 53* | 27 | .
CN1CCN(Cc2nc3ccccc3c(=O)n2Cc2nc(-c3cccc([N+](=O)[O-])c3)cs2)CC1 | -1 | 9 | 11 | 15 | -6
O=C(NNS(=O)(=O)c1ccc(F)cc1)c1ccc(O)cc1 | -8 | 12 | 62* | 6 | 13
Cc1ccc2[nH]c(C)c(/C=N/Nc3nc4ccccc4s3)c2c1 | . | -82 | 60* | 39 | .
CC(=O)N/C(=N\c1nc(C)cc(C)n1)Nc1ccc2ccccc2c1 | 9 | -21 | 74* | 77* | -2
CCOC(=O)/C=C/c1cnn(-c2ccccc2)c1 | -59 | -30 | -24 | -23 | .
COc1ccc2[nH]c3c(NCCC4=CCCCC4)ncnc3c2c1 | 14 | 21 | 79* | 28 | -40
COCC(=O)N1CCCCN2[C@@H](CO)[C@@H](c3ccc(C#Cc4ccccc4)cc3)[C@@H]2C1 | -16 | . | . | . | -35
COc1ccc(CN(C)C[C@H]2Oc3ccc(NC(=O)CCC(F)(F)F)cc3CC(=O)N([C@@H](C)CO)C[C@H]2C)cc1 | -36 | . | . | . | 2
COc1ccc(S(=O)(=O)Nc2ccc3c(c2)C(=O)N([C@H](C)CO)C[C@@H](C)[C@H](CN(C)CC2CCCCC2)OCCCC[C@@H](C)O3)cc1 | 12 | . | . | . | 5
O=[N+]([O-])c1cccc(-c2nc(-c3ccccc3)c(-c3cccs3)[nH]2)c1 | 2 | -2 | 12 | 10 | .
COc1cc2c(cc1OC)CN(Cc1nc3ccsc3c(=O)[nH]1)CC2 | . | 0 | 77* | 5 | .
COc1ccc(C2=Nn3c(nnc3-c3ccccc3F)SC2)cc1OC1CCOC1 (stereo not drawn) | -7 | 7 | 5 | 31 | 60*
C[C@@H]1CN([C@H](C)CO)C(=O)c2cc(Br)cnc2O[C@H]1CN(C)C(=O)c1cccnc1 | -18 | . | . | . | -7
O=C(C=Cc1ccccc1)c1ccc([N+](=O)[O-])cc1 | -13 | 56* | -2 | 1 | 0
C[C@H](O)C#Cc1cnc2c(c1)C(=O)N([C@H](C)CO)C[C@H](C)[C@@H](CN(C)C(=O)Nc1ccc(C(F)(F)F)cc1)O2 | 5 | . | . | . | -11
Cc1noc(C)c1S(=O)(=O)Nc1cccc2c1O[C@H](CN(C)Cc1ccccc1)[C@H](C)CN([C@H](C)CO)C2=O | -63 | . | . | . | -1
COCC(=O)N1[C@H](C#N)[C@H](c2ccc(-c3cccnc3)cc2)[C@@H]1CO | -2 | . | . | . | -6
O=c1oc2cc(O)ccc2cc1S(=O)(=O)c1ccccc1 | -10 | 5 | 5 | 6 | .
SMILES | LGR2 antag | LMP1 NFkB inh | TWEAK Fn14 block | TROY signal inh | EWS-Fli block
COc1ccccc1C#Cc1cnc2c(c1)C(=O)N([C@H](C)CO)C[C@@H](C)[C@@H](CN(C)C(=O)CN(C)C)O2 | -4 | . | . | . | -4
Cc1ccc2c(c1)N(CC(=O)N1CCCC1)C(=O)c1cccnc1O2 | 3 | 61* | 7 | -13 | -4
Cn1c(SCC(=O)c2ccc(F)cc2)nc2cccnc21 | . | -3 | 61* | 3 | .
Cc1cc2ccccc2cc1C(=O)c1ccccc1 | -2 | -1 | -29 | -29 | -22
C[C@@H]1CCCCO[C@H](CN(C)CC2CCCCC2)[C@H](C)CN([C@H](C)CO)C(=O)c2cc(NC(=O)Nc3ccc(C(F)(F)F)cc3)ccc2O1 | . | . | . | . | 75*
O=C(NCCNC(=O)c1ccco1)c1cccc(F)c1 | . | 3 | -2 | 52* | .
COC(=O)[C@]12CCCCC=C1N(Cc1cccc3ccccc13)C(=O)[C@H](CC(=O)NCCC(C)C)C2 | 64* | . | 21 | 29 | -7
CN1CCN(C(=O)CCCN2C(=O)/C(=C/c3ccccc3)SC2=S)CC1 | 19 | -16 | -13 | -15 | -27
O=C(Nc1nccs1)[C@H]1[C@H](CO)[C@H]2Cn3c(ccc(-c4cccnc4)c3=O)[C@H]2N1CC1CC1 | -1 | . | . | . | -11
O=c1oc(-c2ccccc2)nc2sc3c(c12)CCCC3 | -40 | -1 | 53* | -32 | .
CCc1nc(SCC(=O)c2ccc3c(c2)OCCO3)c2ccccc2n1 | . | 41* | -95 | -4 | .
CC1(C)CC(=O)C2=C(C1)OC1=C(C(=O)CC(C)(C)C1)C2c1ccc(O)cc1O | . | 1 | 104* | 82* | .
Cc1noc(C)c1S(=O)(=O)N(C)C[C@H]1Oc2ccc(NC(=O)Nc3ccc4c(c3)OCO4)cc2CC(=O)N([C@@H](C)CO)C[C@@H]1C | -8 | . | . | . | -9
COc1ccc(CCNc2oc(COc3ccccc3F)nc2C#N)cc1OC | . | 10 | 3 | 26 | .
Cc1ccc(NC(=O)CSc2ncnc3ccccc23)cc1S(=O)(=O)N1CCCCCC1 | 42 | 21 | 87* | 53* | 1
Cc1nn(-c2ccccc2)c(C)c1-c1nnc(C(F)(F)F)o1 | -2 | 5 | -7 | -2 | 0
COc1ccc(OC)c(N/C=C/C(=O)c2ccccc2)c1 | 96* | 72* | 101* | 81* | 81*
Cc1ccc2nc(N(CCCN(C)C)C(=O)c3ccc(S(=O)(=O)N4CCc5ccccc5C4)cc3)sc2c1 | 34 | -54 | -154 | -46 | .
Cc1cccc(Cn2ncc(Cl)c(Cl)c2=O)c1 | 99* | -2 | 41 | 6 | ?
Cc1[nH]n(-c2ccccc2)c(=O)c1/C=N/NC(=O)c1cccc(F)c1 | -5 | 39 | 30 | 3 | -17
N#Cc1ccc(-c2ccc([C@@H]3[C@H]4CN(C(=O)C5CCCC5)CC(=O)N4[C@H]3CO)cc2)cc1 | -3 | . | . | . | 6
CCOC(=O)c1cc(NC(=O)Nc2cc(C)ccn2)c(C)nc1C | 11 | 7 | 12 | 14 | -13
NC1=NC(=O)NC1(c1ccccc1)c1ccccc1 | -13 | 48* | 18 | 2 | -4
CC(=O)N(Cc1ccc(F)cc1)C1=C(NCCc2ccccc2)C(=O)c2ccccc2C1=O | . | 76* | 82* | 66* | .
CCOC(=O)Cc1nnc(NC(=O)C(CC)Sc2nc(C)cc(C)n2)s1 (stereo not drawn) | 20 | -1 | -32 | -4 | 5
COc1ccc(S(=O)(=O)Nc2ccc3c(c2)[C@@H]2C[C@@H](CC(=O)N(C)C)O[C@H](CO)[C@@H]2O3)cc1 | 16 | . | . | . | -4

Screening results (PubChem BioAssay)
